This note sets out measurements from PubChem BioAssay (Tox21).

Assay [1] can be described thus: qHTS assay to identify small molecule antagonists of the progesterone receptor (PR) signaling pathway - cell viability counter screen (AID 1346798). Note: nearly all actives have a fitted effect of over 50% in size. Note: potency is the fitted concentration of half-maximal effect. The gist of the method: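 PR-UAS-bla HEK293T cells, 3,000/well in 2% charcoal-stripped FBS medium, dosed with compounds plus R5020 agonist and incubated 16 h at 37C. Viability then measured in the same wells by CellTiter-Glo luminescence after 30 min at RT.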
Background: qHTS replaces the single test concentration by a dilution series.

The nature of assay [2]: qHTS assay to identify small molecule agonists of the progesterone receptor (PR) signaling pathway - cell viability counter screen (AID 1346799; calls by dose curve; note: nearly all actives have a fitted effect of over 45% in size; note: potency is the fitted concentration of half-maximal effect). The gist of the method: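 Counter screen in the PR-UAS-bla HEK293T wells (2% charcoal-stripped FBS, 16 h compound exposure at 37 C) after the bla read. CellTiter-Glo added, 30 min at room temperature, luminescence read as cell viability.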

The nature of assay [3]: qHTS assay to identify small molecule antagonists of the TGF-beta/Smad signaling pathway - cell viability counter screen (AID 1346824). Note: nearly all actives have a fitted effect of over 50% in size. Note: potency is the fitted concentration of half-maximal effect. The gist of the method: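 Cytotoxicity counter-screen run in the same wells as the beta-lactamase Smad reporter read: CellTiter-Glo luminescence after 30 min at room temperature. HEK 293T SBE-bla cells had 5 hr compound exposure at 37 C with TGF-beta1 (0.25 ng/mL stock).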

Assay [4] in a line: qHTS assay to identify small molecule agonists of the TGF-beta/Smad signaling pathway - cell viability counter screen (AID 1346829). Note: nearly all actives have a fitted effect of over 45% in size. Note: potency is the fitted concentration of half-maximal effect. In short, it runs like this: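 HEK 293T SBE-bla line, 5 hr compound exposure at 37 C, multiplexed CellTiter-Glo viability read by luminescence.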
For assay [5], the target named is Thyrotropin-releasing hormone receptor (Homo sapiens) (UniProt P34981). Kind of assay: qHTS assay to identify small molecule antagonists of the thyrotropin-releasing hormone receptor (TRHR) signaling pathway (AID 1346877; active = well fitted inhibition curve with a large enough effect in the repeat runs, not every such curve was filed as active; note: series mostly up to about 51 µM). The gist of the method:
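Calcium signal in dye-loaded TRHR/HEK293 cells; compounds added 5 min before TRH (1 nM final); fluorescence monitored 3 min at 1 s steps.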

Assay [6] shares this target. Kind of assay: qHTS assay to identify small molecule agonists of the thyrotropin-releasing hormone receptor (TRHR) signaling pathway (AID 1346891; calls by dose curve; note: series mostly up to about 58 µM). The gist of the method: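 HEK293 cells expressing TRHR plated 18 h at 37 C/5% CO2, calcium dye-loaded 2 h at 37 C, then compound added (agonist mode); kinetic calcium fluorescence read 3 min at 1 s intervals; 15 concentrations in triplicate.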

A short description of assay [7]: Human pregnane X receptor (PXR) small molecule agonists, qHTS cell viability counter screen (AID 1346977). Note: nearly all actives have a fitted effect of over 50% in size. Note: potency is the fitted concentration of half-maximal effect. In short, it runs like this:
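PXR-Luc HepG2 cells (2,000/well, 5% charcoal-stripped FBS) preincubated 5 hr, then exposed to compounds 24 hr at 37 C. Viability read in the same wells by CellTiter-Fluor fluorescence, reagent added at 23 hr, 1 hr incubation.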

The nature of assay [8]: qHTS assay to identify small molecule agonists of the TGF-beta/Smad signaling pathway (AID 1346859; active = well fitted activation curve with a large enough effect in the signal ratio in the repeat runs, not every such curve was filed as active; the % refers to the signal ratio; note: series mostly up to about 77 µM). In short, it runs like this: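 SBE-bla HEK293T cells plated overnight, then compound exposure for 5 h at 37 C. Beta-lactamase reporter read with LiveBLAzer B/G FRET substrate after 2 h at room temperature, fluorescence at 405 nm excitation, 460/530 nm emission.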

Results filed as inconclusive are left out. The source made the active and inactive calls. Unless noted, calls come from the whole dose curve; as a rule, active = well fitted curve in the direction sought with a large enough effect in the repeat runs; inconclusive = weak or mixed curves; inactive = no such curve, though single readings can be large; an effect the other way counts as inactive or inconclusive.

Thyrotropin-releasing hormone receptor (Homo sapiens), sequence (P34981 whole entry, looked up): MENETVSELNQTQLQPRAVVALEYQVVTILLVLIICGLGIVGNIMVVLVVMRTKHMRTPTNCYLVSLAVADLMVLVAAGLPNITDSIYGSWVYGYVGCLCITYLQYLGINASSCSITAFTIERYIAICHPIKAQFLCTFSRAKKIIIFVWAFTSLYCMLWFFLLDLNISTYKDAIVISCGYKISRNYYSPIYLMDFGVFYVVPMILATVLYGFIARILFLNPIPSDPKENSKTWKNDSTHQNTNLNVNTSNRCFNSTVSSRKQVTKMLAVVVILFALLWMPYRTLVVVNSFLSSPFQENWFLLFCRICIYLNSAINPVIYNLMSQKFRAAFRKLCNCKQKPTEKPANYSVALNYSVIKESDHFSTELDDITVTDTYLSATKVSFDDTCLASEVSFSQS

In the case of `CCCCCCCCNC(C)C(O)c1ccc(SC(C)C)cc1` (stereo unspecified), the Potency in assay [1] is 29.8 µM (active); in assay [2] it was 29.8 µM (active); in assay [3], 21.3 µM (active); in assay [4], 23.9 µM (active); in assay [7] it was 13.3 µM (active). Moreover, the Potency result in assay [5] and in assay [6] was “inactive” in each case.

For the compound `CC(=O)OCC(C)OC(C)=O` (stereo unspecified), the Potency result in assay [1], in assay [2], in assay [3], in assay [4], in assay [8] and in assay [5] was “inactive” in each case. Also, the Potency entry in assay [6] and in assay [7] was “inactive” in each case.

As for `CCCCCCCCCCCC(=O)NCCCN(C)C`, the Potency is 54.5 µM (active) in assay [1]; 30.6 µM (active) in assay [2]; 49 µM (active) in assay [3]; 54.9 µM (active) in assay [4]; 38.6 µM (active) in assay [7]. Besides, the Potency result in assay [8], in assay [5] and in assay [6] was “inactive” throughout.

`CCN(CCC#N)c1ccc(N=Nc2c(Cl)cc([N+](=O)[O-])cc2Cl)cc1`: the Potency result in assay [1], in assay [2], in assay [3], in assay [4], in assay [8] and in assay [5] was “inactive” each time. Moreover, the Potency entry in assay [6] was “inactive”.

`CC[C@H]1O[C@]2(CC[C@@H]1C)C[C@@H]1C[C@@H](C/C=C(\C)C[C@@H](C)/C=C/C=C3\CO[C@@H]4[C@H](O)C(C)=C[C@@H](C(=O)O1)[C@]34O)O2`: the Potency is 68 µM (active) in assay [1], 54.5 µM (active) in assay [3] and 54.5 µM (active) in assay [4]. Further, the Potency entry in assay [5] and in assay [6] was “inactive” each time.

For the compound `CCCCCCCCCCCC[N+](C)(C)CCCCCCCCCCCC`, the Potency in assay [1] is 43.3 µM (active); in assay [2] it was 19.3 µM (active); in assay [3] it was 43.6 µM (active); in assay [7], 27.3 µM (active). Further, the Potency result in assay [5] and in assay [6] was “inactive” throughout.

Consider `CCOC(=O)O[C@H](C)OC(=O)c1ccc2c(c1)cc(C(=O)NC1CCN(C(C)C)CC1)n2Cc1cc(-c2ccc(Cl)s2)on1`, for which the Potency was 22.7 µM (active) in assay [1], 22.7 µM (active) in assay [2] and 45.4 µM (active) in assay [7]. In addition, the Potency result in assay [5] and in assay [6] was “inactive” in each case.

`NC(=O)C1(N2CCCCC2)CCN(CCCN2c3ccccc3CCc3ccc(Cl)cc32)CC1`: the Potency in assay [1] is 23.7 µM (active); in assay [2], 16.8 µM (active); in assay [7], 13.3 µM (active). Besides, the Potency result in assay [5] and in assay [6] was “inactive” throughout.

On to `O=[N+]([O-])c1cc([N+](=O)[O-])c2ccc(S(=O)(=O)O)cc2c1O`, for which the Potency entry in assay [1], in assay [2] and in assay [4] was “inactive” in each case. In assay [7], the Potency was 27.1 µM (active).

For `CCOC(=O)c1nc(C(Cl)(Cl)Cl)n(-c2ccc(Cl)cc2Cl)n1`, the Potency in assay [1] is 61.1 µM (active); in assay [2] it was 61.1 µM (active); in assay [7], 54.5 µM (active). The Potency entry in assay [3] and in assay [4] was “inactive” throughout.

As to `C=CC(=O)OCCn1c(=O)n(CCOC(=O)C=C)c(=O)n(CCOC(=O)C=C)c1=O`, the Potency is 21.7 µM (active) in assay [1], 43.3 µM (active) in assay [2] and 27.3 µM (active) in assay [7]. In addition, the Potency entry in assay [3], in assay [5] and in assay [6] was “inactive” in each case.

`CCCCc1oc2ccc(NS(C)(=O)=O)cc2c1C(=O)c1ccc(OCCCN(CCCC)CCCC)cc1`: the Potency is 18.8 µM (active) in assay [1], 13.3 µM (active) in assay [2], 23.9 µM (active) in assay [3] and 18.8 µM (active) in assay [7]. Further, the Potency result in assay [5] and in assay [6] was “inactive” throughout.

In the case of `Oc1ccc(C2(c3ccc(O)cc3)CC3CC2C2CCCC32)cc1` (stereo unspecified), the values for the Potency in assay [1], in assay [2] and in assay [7] were 41.6 µM (active), 58.7 µM (active) and 58.7 µM (active), respectively. The Potency result in assay [4], in assay [8], in assay [5] and in assay [6] was “inactive” each time.

`CCN(CC)CCCC(C)Nc1c2ccc(Cl)cc2nc2ccc(OC)cc12` (stereo unspecified): in assay [1], the Potency was 13.3 µM (active). For the same compound, the Potency result in assay [3], in assay [4], in assay [5] and in assay [6] was “inactive” in each case.

In the case of `O=C1Cc2cc(CCN3CCN(c4nsc5ccccc45)CC3)c(Cl)cc2N1`, the Potency entry in assay [1], in assay [2], in assay [3], in assay [8], in assay [5] and in assay [6] was “inactive” each time.

Consider `Cc1cc(O)c(C(C)(C)C)cc1Sc1cc(C(C)(C)C)c(O)cc1C`, for which the Potency in assay [1] is 30.6 µM (active); in assay [2], 27.3 µM (active); in assay [3] it was 48.9 µM (active); in assay [4] it was 34.6 µM (active); in assay [7], 13.7 µM (active). Further, in assay [6], the Potency result is “inactive”.

`N=C1N=C(N)c2cc3ccccc3cc21`: the figures for the Potency in assay [1], in assay [2] and in assay [7] were 27.3 µM (active), 27.3 µM (active) and 15.8 µM (active), respectively. The Potency entry in assay [5] and in assay [6] was “inactive” in each case.

Turning to `CC[C@@]1(O)C(=O)OCc2c1cc1n(c2=O)Cc2c-1nc1ccccc1c2/C=N/OC(C)(C)C`, the Potency entry in assay [1], in assay [2], in assay [3], in assay [4], in assay [5] and in assay [6] was “inactive” each time. In assay [7], the Potency is 0.237 µM (active).

For `Clc1ccc2n[nH]nc2c1`, the Potency entry in assay [1], in assay [3], in assay [4], in assay [8], in assay [5] and in assay [6] was “inactive” in each case. The Potency result in assay [7] is “inactive”.

Consider `CCCCCOC(=O)CCCC`, for which the Potency result in assay [1], in assay [2], in assay [4], in assay [8], in assay [5] and in assay [6] was “inactive” throughout. The Potency result in assay [7] was “inactive”.

For the compound `CCCN(CCC)c1c([N+](=O)[O-])cc(C(F)(F)F)c(N)c1[N+](=O)[O-]`, the Potency in assay [1] was 34.3 µM (active); in assay [2] it was 21.6 µM (active); in assay [4] it was 48.9 µM (active); in assay [7], 48.4 µM (active). Also, the Potency result in assay [6] was “inactive”.

Regarding `CC(=O)N1CCN(c2ccc(OC[C@H]3CO[C@](Cn4ccnc4)(c4ccc(Cl)cc4Cl)O3)cc2)CC1`, the Potency in assay [1] was 30.6 µM (active); in assay [2], 30.6 µM (active); in assay [7], 27.3 µM (active). Also, the Potency result in assay [8] is “inactive”.
